{"source": "ChEMBL document CHEMBL3433997", "about": "“St. Jude Leishmania screening dataset” (2016)"}
{"target": "Solute carrier family 2, facilitated glucose transporter member 1 (Homo sapiens) (UniProt P11166)", "sequence (P11166 whole entry)": "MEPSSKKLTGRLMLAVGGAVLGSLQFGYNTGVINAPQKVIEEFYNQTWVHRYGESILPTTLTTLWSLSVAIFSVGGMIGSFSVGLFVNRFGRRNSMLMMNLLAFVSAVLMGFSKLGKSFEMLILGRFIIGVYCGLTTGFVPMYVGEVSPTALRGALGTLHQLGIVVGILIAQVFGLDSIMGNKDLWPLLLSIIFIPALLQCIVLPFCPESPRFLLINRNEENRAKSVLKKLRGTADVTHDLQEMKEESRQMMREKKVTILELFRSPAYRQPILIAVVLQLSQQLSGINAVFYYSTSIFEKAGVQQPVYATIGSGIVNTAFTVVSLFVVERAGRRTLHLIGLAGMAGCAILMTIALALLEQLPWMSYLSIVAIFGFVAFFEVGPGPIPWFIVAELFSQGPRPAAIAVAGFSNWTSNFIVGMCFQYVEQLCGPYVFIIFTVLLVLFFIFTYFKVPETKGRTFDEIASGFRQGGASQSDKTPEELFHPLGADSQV", "test": "ST_JUDE_LEISH: Cytotoxicity at 2uM final concentration against transgenic Leishmania Mexicana promastigotes LmGLUT1 that are glucose transport deficient and complemented with the human glucose transporter GLUT1. Activity is measured by DNA content using SYBR green in vitro", "type": "functional", "units": {"inhibition": "%"}}
{"molecule": "COCCOc1ccc(Nc2nccc(-c3c(-c4cccc(NC(=O)c5c(F)cccc5F)c4)nn4ccccc34)n2)cc1Cl", "inhibition": 13.5}
{"molecule": "O=C(Nc1ccc(OC(F)(F)F)cc1)NC1CCN(c2ccnc3ccccc23)CC1", "inhibition": 6.11}
{"molecule": "Cc1cc(C2CCN(CCCCNC(=O)c3ccc(NC(=O)c4ccc(Cl)cc4)cc3)CC2)c(C)cc1OCc1nccn1C", "inhibition": 0.5}
{"molecule": "c1ccc(CN2CCC(NCc3cccc(-c4cncc5ccccc45)c3)CC2)cc1", "inhibition": 9.44}
{"molecule": "CC(C)C[C@H](NC(=O)c1ccc(F)cc1)C(=O)N[C@H](/C=N/NC(=O)c1ccccc1)CCc1ccccc1", "inhibition": 4.79}
{"molecule": "COc1ccc(-c2ccc(NC(=O)c3cccc(Cl)c3)cc2)cc1CN(C)CCO", "inhibition": 1.99}
{"molecule": "O=C1Nc2ccccc2/C1=N/NC(=S)N1CCOCC1", "inhibition": -0.69}
{"molecule": "CC(C)[C@H](NC(=O)c1ccc(O)c(-c2ccc(Cl)c(Cl)c2)c1)C(=O)NCCN1CCCC1", "inhibition": -0.22}
{"molecule": "Nc1nc(N)c2c(ccc3c2cnn3S(=O)(=O)N2CCCC2)n1", "inhibition": -1.43}
{"molecule": "CC(C)c1ccc(NC(=O)c2cccc(CN3CCCN(Cc4cccc(C#N)c4)CC3)c2)cc1", "inhibition": 6.55}
{"molecule": "COc1ccc(CCN(C)CCCCNC(=O)c2ccc(NC(=O)c3ccc(Cl)cc3)cc2)c(OC)c1", "inhibition": 1.64}
{"molecule": "CC(C)C[C@H](NC(=O)[C@H](Cc1ccccc1)NC(=O)CCN1C(=O)COc2ccc(C(=O)O)cc21)C(=O)NC(CC1CCCCC1)C(O)CC(=O)NCCCn1ccnc1", "note": "(stereo not given in full)", "inhibition": 9.79}
{"molecule": "Cc1nc2ccc3ccc(CNc4ccc(C(=O)CC(CCC(=O)O)C(=O)O)cc4)cc3c2c(=O)[nH]1", "note": "(stereo not given)", "inhibition": -0.57}
{"molecule": "CN1CCC(NCc2cccc(-c3cnc(NCc4ccccc4)nc3)c2)CC1", "inhibition": 0.74}
{"molecule": "Cc1cc(-c2nc3cncc(-c4cccc(CN5CCCC5Cc5cccnc5)c4)c3n2C)nn1C", "note": "(stereo not given)", "inhibition": -1.04}
{"molecule": "CCN(CC)CCN(Cc1ccc(-c2ccc(C(F)(F)F)cc2)nc1)C(=O)Cn1c(SCc2ccc(F)cc2)nc(=O)c2sccc21", "inhibition": 1.92}
{"molecule": "COc1ccc(-c2cnc3ccc(NCc4ccc(S(N)(=O)=O)cc4)nn23)cc1", "inhibition": 3.11}
{"molecule": "N#Cc1cccc(COC(=O)C2=C(COc3ccccc3Cl)NC(=O)NC2c2c[nH]c3cnccc23)c1", "note": "(stereo not given)", "inhibition": 9.04}
{"molecule": "Fc1ccc2c(NN=Cc3ccccc3)ccnc2c1", "inhibition": 2.29}
{"molecule": "Fc1ccc(C=NNc2nc3ccccc3[nH]2)cc1", "inhibition": 16.4}
{"molecule": "Cc1[nH]c(C)c(-c2ccc(OCc3ccccc3C(F)(F)F)nc2)c(=O)c1Br", "inhibition": 4.88}
{"molecule": "COc1ccccc1C1CCN(C2CCC(NC(=O)/C=C/c3cccc(C(F)(F)F)c3)CC2)CC1", "note": "(stereo not given)", "inhibition": 3.95}
{"molecule": "CS(=O)(=O)c1ccc2c(c1)CCN(CCC1CCC(NC(=O)C(=Cc3ccc(Cl)cc3Cl)c3ccc(-c4ccccc4)cc3)CC1)CC2", "note": "(stereo not given)", "inhibition": -0.33}
{"molecule": "O=C(NC1CCN(Cc2ccccc2)CC1)c1cc(C(=O)NC2CCN(Cc3ccccc3)CC2)cc(C(=O)NC2CCN(Cc3ccccc3)CC2)c1", "inhibition": 5.09}
{"molecule": "CCc1c[nH]c2c(N(c3ccccc3)S(C)(=O)=O)cc(C(=O)N[C@@H](Cc3ccccc3)[C@H](O)CNC(C)(C)CCCC(C)C)cc12", "inhibition": 0.74}
{"molecule": "CCc1cn(CCc2ccccc2)c2ccc(C(=O)N[C@@H](Cc3ccccc3)[C@H](O)CNC(C)(C)CCCC(C)C)cc12", "inhibition": -1.76}
{"molecule": "CCCCCC(=O)N1CCOC(CCN2CCc3c(c4ccccc4n3C)C2)(c2ccc(Cl)c(Cl)c2)C1", "note": "(stereo not given)", "inhibition": 10.5}
{"molecule": "Cc1nn(C)c(C)c1CN(Cc1nc(-c2cccc(Oc3ccccc3)c2)oc1C)C1CC1", "inhibition": 4.08}
{"molecule": "CC(C)C[C@@H](/C=N/N1CC(=O)NC1=O)NC(=O)[C@H](CC(C)C)NC(=O)c1ccc(OCCN2CCOCC2)cc1", "inhibition": -0.34}
{"molecule": "Nc1nc(N)c2c(ccc3c2ccn3CCCCO)n1", "inhibition": 5.49}
{"molecule": "Cc1ccccc1OCCCN1CCN(CC(c2ccc(F)cc2)N2CCN(C(C)C)CC2)CC1", "note": "(stereo not given)", "inhibition": 13.1}
{"molecule": "CCCc1ccc(S(=O)(=O)Nc2ccc3c(c2)CCC3)cc1", "inhibition": 1.93}
{"molecule": "Fc1ccccc1C=NN=c1cc[nH]c2ccc(C(F)(F)F)cc12", "inhibition": 3.03}
{"molecule": "COCCNCc1ccc(-c2cccc(CN(C(=O)NCCc3ccccc3)C3CCN(Cc4ccccc4)CC3)c2)cc1", "inhibition": 1.13}
{"molecule": "CCn1cc2c3c(cc(C(=O)N[C@@H](Cc4ccccc4)[C@H](O)CNCc4cccc(OC)c4)cc31)N(C)S(=O)(=O)CC2", "inhibition": 1.89}
{"molecule": "O=C(Nc1cccc(-c2cccc(-c3ccc(F)cc3)n2)c1)c1ccc([N+](=O)[O-])o1", "inhibition": 9.83}
{"molecule": "Cn1nc(-c2ccc(NC(=O)Nc3cc(C(F)(F)F)ccc3F)cc2)c2cnc(NCCc3c[nH]cn3)nc21", "inhibition": 3.35}
{"molecule": "Cc1ccc2[nH]c(C)c(Br)c(=O)c2c1", "inhibition": -1}
{"molecule": "Cc1noc(-c2ccccc2)c1NC(=O)NC1CCN(CCCCCNC(=O)/C=C/c2ccc(Cl)c(Cl)c2)CC1", "inhibition": 4.35}
{"molecule": "O=C(/C=C/c1ccc(Cl)c(Cl)c1)NC1CCC(CN2CCC(c3nc4ccccc4s3)CC2)CC1", "note": "(stereo not given)", "inhibition": 0.92}
{"target": "Hexose transporter 1 (Plasmodium falciparum) (UniProt O97467)", "test": "ST_JUDE_LEISH: Cytotoxicity at 2uM final concentration against transgenic Leishmania Mexicana promastigotes LmPfHT that are glucose transport deficient and complemented with the Plasmodium falciparum hexose transporter. Activity is measured by DNA content using SYBR green in vitro", "type": "functional", "units": {"inhibition": "%"}}
{"molecule": "COCCOc1ccc(Nc2nccc(-c3c(-c4cccc(NC(=O)c5c(F)cccc5F)c4)nn4ccccc34)n2)cc1Cl", "inhibition": 11.1}
{"molecule": "O=C(Nc1ccc(OC(F)(F)F)cc1)NC1CCN(c2ccnc3ccccc23)CC1", "inhibition": 5.45}
{"molecule": "Cc1cc(C2CCN(CCCCNC(=O)c3ccc(NC(=O)c4ccc(Cl)cc4)cc3)CC2)c(C)cc1OCc1nccn1C", "inhibition": 0.08}
{"molecule": "c1ccc(CN2CCC(NCc3cccc(-c4cncc5ccccc45)c3)CC2)cc1", "inhibition": 7.7}
{"molecule": "CC(C)C[C@H](NC(=O)c1ccc(F)cc1)C(=O)N[C@H](/C=N/NC(=O)c1ccccc1)CCc1ccccc1", "inhibition": 6.16}
{"molecule": "COc1ccc(-c2ccc(NC(=O)c3cccc(Cl)c3)cc2)cc1CN(C)CCO", "inhibition": 0.94}
{"molecule": "O=C1Nc2ccccc2/C1=N/NC(=S)N1CCOCC1", "inhibition": -0.87}
{"molecule": "CC(C)[C@H](NC(=O)c1ccc(O)c(-c2ccc(Cl)c(Cl)c2)c1)C(=O)NCCN1CCCC1", "inhibition": -0.09}
{"molecule": "Nc1nc(N)c2c(ccc3c2cnn3S(=O)(=O)N2CCCC2)n1", "inhibition": 0.03}
{"molecule": "CC(C)c1ccc(NC(=O)c2cccc(CN3CCCN(Cc4cccc(C#N)c4)CC3)c2)cc1", "inhibition": 6.93}
{"molecule": "COc1ccc(CCN(C)CCCCNC(=O)c2ccc(NC(=O)c3ccc(Cl)cc3)cc2)c(OC)c1", "inhibition": 2.15}
{"molecule": "CC(C)C[C@H](NC(=O)[C@H](Cc1ccccc1)NC(=O)CCN1C(=O)COc2ccc(C(=O)O)cc21)C(=O)NC(CC1CCCCC1)C(O)CC(=O)NCCCn1ccnc1", "note": "(stereo not given in full)", "inhibition": 6.73}
{"molecule": "Cc1nc2ccc3ccc(CNc4ccc(C(=O)CC(CCC(=O)O)C(=O)O)cc4)cc3c2c(=O)[nH]1", "note": "(stereo not given)", "inhibition": -1.01}
{"molecule": "CN1CCC(NCc2cccc(-c3cnc(NCc4ccccc4)nc3)c2)CC1", "inhibition": 2.79}
{"molecule": "Cc1cc(-c2nc3cncc(-c4cccc(CN5CCCC5Cc5cccnc5)c4)c3n2C)nn1C", "note": "(stereo not given)", "inhibition": -2.01}
{"molecule": "CCN(CC)CCN(Cc1ccc(-c2ccc(C(F)(F)F)cc2)nc1)C(=O)Cn1c(SCc2ccc(F)cc2)nc(=O)c2sccc21", "inhibition": 1.65}
{"molecule": "COc1ccc(-c2cnc3ccc(NCc4ccc(S(N)(=O)=O)cc4)nn23)cc1", "inhibition": 3.14}
{"molecule": "N#Cc1cccc(COC(=O)C2=C(COc3ccccc3Cl)NC(=O)NC2c2c[nH]c3cnccc23)c1", "note": "(stereo not given)", "inhibition": 6.63}
{"molecule": "Fc1ccc2c(NN=Cc3ccccc3)ccnc2c1", "inhibition": 1.07}
{"molecule": "Fc1ccc(C=NNc2nc3ccccc3[nH]2)cc1", "inhibition": 13.1}
{"molecule": "Cc1[nH]c(C)c(-c2ccc(OCc3ccccc3C(F)(F)F)nc2)c(=O)c1Br", "inhibition": 6.13}
{"molecule": "COc1ccccc1C1CCN(C2CCC(NC(=O)/C=C/c3cccc(C(F)(F)F)c3)CC2)CC1", "note": "(stereo not given)", "inhibition": 3.68}
{"molecule": "CS(=O)(=O)c1ccc2c(c1)CCN(CCC1CCC(NC(=O)C(=Cc3ccc(Cl)cc3Cl)c3ccc(-c4ccccc4)cc3)CC1)CC2", "note": "(stereo not given)", "inhibition": 3.12}
{"molecule": "O=C(NC1CCN(Cc2ccccc2)CC1)c1cc(C(=O)NC2CCN(Cc3ccccc3)CC2)cc(C(=O)NC2CCN(Cc3ccccc3)CC2)c1", "inhibition": 4.78}
{"molecule": "CCc1c[nH]c2c(N(c3ccccc3)S(C)(=O)=O)cc(C(=O)N[C@@H](Cc3ccccc3)[C@H](O)CNC(C)(C)CCCC(C)C)cc12", "inhibition": 1.65}
{"molecule": "CCc1cn(CCc2ccccc2)c2ccc(C(=O)N[C@@H](Cc3ccccc3)[C@H](O)CNC(C)(C)CCCC(C)C)cc12", "inhibition": -1.07}
{"molecule": "CCCCCC(=O)N1CCOC(CCN2CCc3c(c4ccccc4n3C)C2)(c2ccc(Cl)c(Cl)c2)C1", "note": "(stereo not given)", "inhibition": 7.81}
{"molecule": "Cc1nn(C)c(C)c1CN(Cc1nc(-c2cccc(Oc3ccccc3)c2)oc1C)C1CC1", "inhibition": 4.11}
{"molecule": "CC(C)C[C@@H](/C=N/N1CC(=O)NC1=O)NC(=O)[C@H](CC(C)C)NC(=O)c1ccc(OCCN2CCOCC2)cc1", "inhibition": 2.99}
{"molecule": "Nc1nc(N)c2c(ccc3c2ccn3CCCCO)n1", "inhibition": 7.01}
{"molecule": "Cc1ccccc1OCCCN1CCN(CC(c2ccc(F)cc2)N2CCN(C(C)C)CC2)CC1", "note": "(stereo not given)", "inhibition": 12.5}
{"molecule": "CCCc1ccc(S(=O)(=O)Nc2ccc3c(c2)CCC3)cc1", "inhibition": 4.05}
{"molecule": "Fc1ccccc1C=NN=c1cc[nH]c2ccc(C(F)(F)F)cc12", "inhibition": 3.13}
{"molecule": "COCCNCc1ccc(-c2cccc(CN(C(=O)NCCc3ccccc3)C3CCN(Cc4ccccc4)CC3)c2)cc1", "inhibition": -0.26}
{"molecule": "CCn1cc2c3c(cc(C(=O)N[C@@H](Cc4ccccc4)[C@H](O)CNCc4cccc(OC)c4)cc31)N(C)S(=O)(=O)CC2", "inhibition": 3.02}
{"molecule": "O=C(Nc1cccc(-c2cccc(-c3ccc(F)cc3)n2)c1)c1ccc([N+](=O)[O-])o1", "inhibition": 11.4}
{"molecule": "Cn1nc(-c2ccc(NC(=O)Nc3cc(C(F)(F)F)ccc3F)cc2)c2cnc(NCCc3c[nH]cn3)nc21", "inhibition": 3.29}
{"molecule": "Cc1ccc2[nH]c(C)c(Br)c(=O)c2c1", "inhibition": -2.07}
{"molecule": "Cc1noc(-c2ccccc2)c1NC(=O)NC1CCN(CCCCCNC(=O)/C=C/c2ccc(Cl)c(Cl)c2)CC1", "inhibition": 5.32}
{"molecule": "O=C(/C=C/c1ccc(Cl)c(Cl)c1)NC1CCC(CN2CCC(c3nc4ccccc4s3)CC2)CC1", "note": "(stereo not given)", "inhibition": 5.64}
